Screening results (PubChem BioAssay)
An excerpt weighted towards active compounds, which were near 4% of everything screened.
TIM10 inh: inhibits growth of TIM10 yeast strain; 330,000 compounds, 1.4% hits; inhibition, % at 10 µM; AID 463195; S. cerevisiae TIM10 strain growth, BacTiter-Glo luminescence, 24 h;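 active = inhibition of 40% or more at the single tested concentration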;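 also: wild-type TIM10 isogenic control strain grown at permissive 25 °C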
tim23-1 inh: growth inhibitors of tim23-1 mutant yeast; 330,000 compounds, 1.3% hits; inhibition, % at 20 µM; S. cerevisiae tim23-1 growth, BacTiter-Glo luminescence, 24 h;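 active = growth inhibition of the mutant yeast at or above 50%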;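 also: temperature-sensitive mutant grown at 25 °C; plate controls were DMSO-treated mutant yeast for no effect and medium wells lacking yeast for full effect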
tim10-1 inh: inhibits growth of tim10-1 mutant yeast; S. cerevisiae tim10-1 ts strain growth, BacTiter-Glo, 24 h; inhibition, % at 20 µM; 330,000 compounds, 2.2% hits; AID 463190;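 active = inhibition of at least 40%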;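 also: mutant grown at 25 °C; 0% = DMSO wells with yeast and 100% = wells holding no yeast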
NLRP3 yeast inh: inhibitors of NALP3 inflammasome in yeast; Yeast reconstituted NLRP3/ASC/caspase-1, beta-gal luminescence, 24 h; inhibition, % at 10 µM; 330,000 compounds, 0.39% hits; AID 2825;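 active = inhibition of 50% or more; inactive = inhibition below 50%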;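 also: plate controls were induced DMSO wells for no effect and uninduced yeast grown without galactose for full effect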
NALP1 yeast inh: blocks the NALP1 inflammasome reconstituted in yeast. S. cerevisiae NALP1/ASC/caspase-1 growth, X-gal OD620, 72 h. inhibition, % at 10 µM. 280,000 compounds, 0.61% hits; in the data active = inhibition mostly above about 24%, no sharp cut-off; inactive = mostly below about 32%
TIM10 conf: confirmation of TIM10 yeast growth inhibitors; shares compounds with TIM10 inh; S. cerevisiae tim10 strain growth, BacTiter-Glo luminescence, 24 h; inhibition, % at 10 µM; 4,600 compounds, 63% hits; AID 463215;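 active = inhibition of yeast growth at or above a set limit in either of two replicates at 10 µM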;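 also: this counterscreen used the strain with wild-type TIM10; 0% = yeast with DMSO and 100% = medium wells lacking yeast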
tim23-1 confirm: confirmation of tim23-1 mutant yeast growth inhibitors | shares compounds with tim23-1 inh | S. cerevisiae tim23-1 growth, BacTiter-Glo luminescence, 24 h | inhibition, % at 20 µM | 4,400 compounds, 83% hits | AID 463218;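 active = inhibition above about 39% in either of two replicate wells at 20 µM, limit read from the data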;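 also: temperature-sensitive tim23-1 mutant grown at 25 °C; 0% = DMSO wells with yeast and 100% = medium wells without yeast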
Starred values were filed as active, the others as inactive; . = no result given.

SMILES	TIM10 inh	tim23-1 inh	tim10-1 inh	NLRP3 yeast inh	NALP1 yeast inh	TIM10 conf	tim23-1 confirm
N/C(=N\OC(=O)c1cc(Cl)ccc1Cl)c1ccccn1	58.5*	65.8*	36.3	-18.9	29.5	44.0*	56.7*
CNCc1cc(Br)c(OCC(=O)Nc2ccccc2OC)c(OC)c1	8.5	8.6	7.9	22.0	4.4	.	.
O=[N+]([O-])c1cc2oc3c(c2c(C=NCc2ccccc2)c1O)CCCC3	54.0*	77.4*	33.9	10.7	62.4	-0.2	2.2
CC(=O)N1CCN(CC(=O)Nc2ccccc2Sc2ccccc2)CC1	-20.2	-12.1	-2.5	11.6	31.1	.	.
Cc1ccc2[nH]cc(CCNC(=O)c3ccco3)c2c1	-15.5	12.5	15.9	5.5	14.4	.	.
COc1ccccc1N(CC(O)CN1CCCCC1)S(=O)(=O)c1ccc(C)cc1 (stereo not drawn)	-4.0	19.5	15.8	23.2	2.3	.	.
Cc1ccc(NC(=O)ON=C2CCCC2)cc1	53.5*	52.7*	-0.2	22.5	14.2	68.0*	47.3*
COCC(CN1CCN(C2=NS(=O)(=O)c3ccccc32)CC1)OC(=O)c1ccc(OC)cc1 (stereo not drawn)	15.3	0.8	-7.4	7.0	1.6	.	.
COc1ccccc1[C@]1(C)ON(c2ccccc2C(F)(F)F)C1=O	63.5*	68.9*	-50.9	16.0	.	57.8*	-54.8
CC(C)c1ccc(NC(=O)COC(=O)C2CCCCC2)cc1	17.9	38.6	18.2	-3.4	.	.	.
NC1CCN(c2cccc(Cl)n2)CC1	2.1	4.0	-0.6	11.9	.	.	.
Cc1ccc(-c2nnc(N3CCN(c4ccccn4)CC3)c3ccccc23)cc1	48.2*	65.3*	37.5	2.7	5.7	-21.8	72.0*
O=Cc1cn(-c2ccccc2)nc1-c1ccncc1	46.7*	55.7*	23.3	2.2	8.9	38.5*	46.8*
CCOc1ccc(C2=NNC(c3cccs3)=Nc3ccc(OC)cc32)cc1	54.9*	64.4*	30.4	26.2	-13.1	43.3*	69.6*
COc1ccc(N=N/C(=C\O)C(=O)c2cccs2)cc1	55.0*	76.4*	37.0	15.2	4.2	58.5*	64.6*
N#CC(C(=O)c1ccccc1Cl)=C1SCCCS1	41.5*	68.7*	31.2	27.8	-32.6	40.5*	52.3*
O=[N+]([O-])c1ccc(-c2nc(Nc3cccc(O)c3)c3ccccc3n2)cc1	23.7	25.3	29.9	29.6	1.0	.	.
O=C(Nc1cc(-c2nc3ncccc3o2)ccc1Cl)c1ccc([N+](=O)[O-])o1	43.0*	86.4*	26.5	14.1	-4.7	28.2	86.0*
CN(C)CCN(C(=O)c1ccc(S(=O)(=O)N(C)c2ccccc2)cc1)c1nc2ccc(Cl)cc2s1	0.2	7.4	13.2	1.7	8.9	.	.
O=C(Nc1ccc2nc(-c3ccccc3)[nH]c2c1)c1cccs1	46.8*	59.4*	-22.4	13.8	-4.9	19.9	69.2*
Cc1cc(NC(=O)Nc2ccccc2Cl)no1	-1.8	20.1	0.8	42.5	25.8	.	.
c1ccc(NCc2nc3ccccc3n2CCOc2ccccc2)cc1	42.6*	52.5*	34.5	20.0	17.4	50.0*	52.0*
CN(Cc1cccc(Cl)c1Cl)C(=O)CCNC(=O)c1ccco1	2.4	16.9	11.1	13.3	.	.	.
Cc1ccc(/C=C/C(=O)c2ccc([N+](=O)[O-])o2)cc1	67.9*	57.3*	26.5	13.8	.	78.0*	-24.8
COc1ccc(NC(=O)c2cccs2)cc1	3.5	9.6	-15.8	19.4	27.8	.	.
SMILES	TIM10 inh	tim23-1 inh	tim10-1 inh	NLRP3 yeast inh	NALP1 yeast inh	TIM10 conf	tim23-1 confirm
O=c1cc(CSCc2ccc(Cl)cc2)[nH]c(=O)[nH]1	-0.7	-8.9	-5.6	19.5	8.7	.	.
COc1ccccc1C/C(N)=N/OC(=O)c1ccc2c(c1)OCO2	70.7*	71.6*	24.0	8.5	3.3	80.3*	77.2*
Cc1ccc(C)c(C(=O)Nc2cc(C)nn2-c2nc(C)cc(C)n2)c1	43.2*	53.8*	8.9	11.5	16.6	42.8*	48.3*
COc1ccc(N2CCN(CC(=O)c3ccccc3)CC2)cc1	15.9	11.8	28.8	14.3	21.4	.	.
Cc1ccc(/C(N)=N/OC(=O)c2ccc(C)cc2Cl)cc1	82.2*	80.2*	23.4	10.0	36.2	88.6*	23.5
CC(=O)Nc1sc(NC(=O)c2ccco2)nc1-c1cccs1	-4.5	2.1	5.1	26.5	4.1	.	.
O=C(/C=C/Sc1ccccc1)c1ccccc1	59.2*	66.5*	21.5	37.6	5.8	64.8*	80.8*
C=CCSC(=C(C#N)C#N)c1cc2c([nH]1)CCCC2	40.8*	52.5*	28.6	34.0	12.7	23.1	62.5*
O=C(c1cccs1)N1CCN(c2nnc(-c3ccccc3)c3ccccc23)CC1	42.5*	51.4*	27.4	-0.3	-1.9	-1.6	26.3
Cc1cc(/C=N/NC(N)=S)c(C)n1-c1ccc(Cl)c(Cl)c1	-5.4	-23.4	8.8	46.9	14.0	.	.
O=C(Nc1nc(-c2ccccc2)cs1)c1cccs1	43.6*	53.4*	34.3	17.2	-65.8	5.2	54.6*
Nc1nnc(Sc2ccc(Cl)cc2[N+](=O)[O-])s1	3.1	-1.8	15.4	20.6	17.0	.	.
N#C/C(=C/c1cccc(O)c1)C(=O)NCc1ccc(Cl)cc1	71.1*	77.4*	36.7	8.8	23.2	77.2*	75.0*
COc1ccc(N2CCN(C(=O)c3sc4nc(-c5ccc(F)cc5)cn4c3C)CC2)cc1	-15.9	5.2	-6.8	14.3	.	.	.
Cc1ccccc1OCC(=O)O/N=C(\N)Cc1ccc(Cl)cc1	83.8*	81.9*	19.0	13.8	10.2	79.4*	59.5*
COC(=O)[C@@]12CCCN1[C@H](c1ccc(-c3ccccc3)cc1)[C@@H]1C(=O)N(C)C(=O)[C@@H]12	19.2	26.5	28.7	11.3	.	.	.
Cn1c(N)c(C(=O)CSc2nnc(C3CC3)n2Cc2ccccc2)c(=O)[nH]c1=O	-2.2	-6.0	5.6	7.4	.	.	.
COc1cccc(-c2cc(C(=O)N3CC4(C)CC3CC(C)(C)C4)no2)c1 (stereo not drawn)	25.9	43.6	33.2	-2.8	-30.9	.	.
CC(=O)Nc1sc2c(c1-c1nc3ccccc3s1)CCN(C(C)C)C2	66.3*	53.6*	34.8	-11.9	47.8*	63.2*	59.6*
CCC(C)c1ccc(NC(=O)c2cccs2)cc1 (stereo not drawn)	51.8*	72.5*	32.3	26.7	2.6	44.9*	73.0*
O=c1cc(-c2ccccc2)nc2cc(-c3ccc(Br)cc3)[nH]n12	0.3	6.2	-10.9	8.6	25.1	.	.
Cc1ccc(S(=O)(=O)Oc2ccc(C3C4=C(CCCC4=O)N(CCC(=O)O)C4=C3C(=O)CCC4)cc2Cl)cc1	7.1	-2.9	10.3	-12.2	19.4	.	.
